Assay results: PubChem BioAssay AID1224921 (Broad Institute, 2016)
Out of some 1,400 compounds screened, about 350 (25%) were called active. Inconclusive results (about 2%) are left out. How the calls were made is not given here. The list is a sample of the results. Measured potencies and affinities stand elsewhere.

test: C. difficile growth inhibition, confirmation, 4-point retest (AID 1224921); conditions: Clostridioides difficile clinical isolate growth, OD600, 24 h, active compounds read low; at 30 µM unless noted;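 further: plate controls were DMSO wells for no effect and levofloxacin 16 µg/mL wells for full effect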

Max activity, inactive:
CCCN1C[C@@H](C)[C@H](OC)CN(C)C(=O)c2cc(NC(=O)COC)ccc2OC[C@@H]1C 15%, COc1cccc(S(=O)(=O)Nc2ccc3c(c2)[C@@H]2C[C@H](CC(=O)NC4CCCCC4)O[C@H](CO)[C@@H]2O3)c1 27.9%, COc1ccccc1CNC(=O)C[C@H]1C[C@@H]2c3cc(NC(=O)Nc4ccc(C(F)(F)F)cc4)ccc3O[C@@H]2[C@H](CO)O1 28%, COc1ccccc1CNC(=O)C[C@@H]1C[C@@H]2c3cc(NC(=O)Nc4ccc(C(F)(F)F)cc4)ccc3O[C@@H]2[C@H](CO)O1 28.8%, COc1ccccc1CNC(=O)C[C@H]1C[C@H]2c3cc(NC(=O)Nc4ccc(C(F)(F)F)cc4)ccc3O[C@H]2[C@@H](CO)O1 26.5%, CCCN1C[C@H](C)[C@H](OC)CN(C)C(=O)c2cc(NC(=O)c3cccc(F)c3)ccc2OC[C@H]1C 8.18% [at 8 µM], C[C@@H]1CN([C@H](C)CO)C(=O)c2ccccc2-c2ccccc2CO[C@H]1CN(C)C(=O)[C@H](C)c1ccccc1 15.9%, CC(C)CC#Cc1ccc2c(c1)O[C@@H](CN(C)CC1CCOCC1)[C@H](C)CN([C@H](C)CO)S2(=O)=O 29%, C[C@@H]1CN([C@H](C)CO)C(=O)Cc2cc(NC(=O)C3CC3)ccc2O[C@@H]1CN(C)Cc1ccc(Oc2ccccc2)cc1 25.1%, COc1ccccc1C#Cc1ccc2c(c1)O[C@H](CN(C)Cc1cccnc1)[C@@H](C)CN([C@@H](C)CO)S2(=O)=O 53.8%, CCS(=O)(=O)Nc1ccc2c(c1)C(=O)N(C)C[C@H](OC)[C@@H](C)CN(CC1CCCC1)[C@@H](C)CO2 -15.1% [at 8 µM], C[C@@H]1CN([C@@H](C)CO)S(=O)(=O)c2ccc(C#CC3CCCCC3)cc2O[C@@H]1CN(C)Cc1cccnc1 69.7%, C[C@@H]1CN([C@H](C)CO)S(=O)(=O)c2ccc(-c3ccccc3)cc2O[C@H]1CN(C)Cc1ccncc1 33.9%, COc1ccccc1C#Cc1ccc2c(c1)O[C@@H](CN(C)Cc1cccnc1)[C@H](C)CN([C@@H](C)CO)S2(=O)=O 26.4%, CC(C)C#Cc1ccc([C@@H]2[C@@H](C#N)N(C(=O)C3CCC3)[C@H]2CO)cc1 32.2% [at 8 µM], C[C@@H]1CN([C@@H](C)CO)S(=O)(=O)c2ccc(C3=CCCCC3)cc2O[C@H]1CN(C)Cc1ccncc1 29.4%, CCCC#Cc1ccc2c(c1)O[C@H](CN(C)Cc1ccncc1)[C@@H](C)CN([C@H](C)CO)S2(=O)=O 11.6%, COCC(=O)Nc1ccc2c(c1)OC[C@H](C)N(Cc1cncnc1)C[C@@H](C)[C@@H](OC)CN(C)C2=O -11.6%, O=C(Nc1cc(F)ccc1F)N[C@H]1CC[C@@H](CC(=O)N2CCc3ccccc3C2)O[C@H]1CO -5.46% [at 0.5 µM], O=C(C[C@H]1C=C[C@@H](NC(=O)c2ccccn2)[C@H](CO)O1)NCc1cc(F)cc(F)c1 7.65%, CO[C@H]1CN(C)C(=O)c2cc(NC(=O)c3ccccc3)ccc2OC[C@H](C)N(CC2CC2)C[C@H]1C -5.21% [at 8 µM], O=C(Nc1cc(F)ccc1F)N[C@@H]1CC[C@H](CC(=O)N2CCc3ccccc3C2)O[C@@H]1CO 29.6%, CCCC#Cc1ccc2c(c1)O[C@H](CN(C)Cc1cccnc1)[C@@H](C)CN([C@H](C)CO)S2(=O)=O 41%, CO[C@H]1CN(C)C(=O)c2cc(NC(C)=O)ccc2OC[C@H](C)N(Cc2nccs2)C[C@H]1C 16%, O=C1O[C@@H](c2ccccc2)[C@@H](c2ccccc2)N2[C@@H](c3ccc(O)cc3)[C@]3(C(=O)Nc4ccc(C#CC5=CCCCC5)cc43)[C@@H](C(=O)O)[C@H]12 28.7% [at 8 µM], CCCNC(=O)N[C@@H]1C=C[C@@H](CC(=O)N2CCN(C)CC2)O[C@H]1CO -11.4%, Cc1noc(C)c1NC(=O)N[C@H]1CC[C@H](CC(=O)Nc2ccc(-c3ccccc3)cc2)O[C@H]1CO 16%, CCCC(=O)Nc1ccc2c(c1)C(=O)N(C)[C@H]1CC[C@@H](CC(=O)OC)O[C@@H]1CO2 -11% [at 0.5 µM], Cc1ccc(-c2ccc3c(c2)O[C@@H](CN(C)Cc2cccnc2)[C@H](C)CN([C@H](C)CO)S3(=O)=O)cc1 16.8%, NC(=O)[C@H]1[C@@H]2C(=O)O[C@@H](c3ccccc3)[C@@H](c3ccccc3)N2[C@@H](c2ccc(O)cc2)[C@]12C(=O)Nc1ccc(C#CC3(O)CCCCCC3)cc12 32.1%, C[C@H]1CN([C@@H](C)CO)S(=O)(=O)c2ccc(C#CC3(O)CCCC3)cc2O[C@H]1CN(C)C(=O)Nc1ccc(F)cc1 15.4% [at 8 µM], C[C@H](CO)N1C[C@H](C)[C@@H](CN(C)Cc2ccc(Cl)c(Cl)c2)Oc2ccc(NS(=O)(=O)c3ccccc3)cc2CC1=O 28.2%, CO[C@@H]1CN(C)C(=O)c2cc(NC(=O)c3ccc(Oc4ccccc4)cc3)ccc2OC[C@H](C)NC[C@H]1C -11.3% [at 0.5 µM], CC(C)CC#Cc1ccc2c(c1)O[C@@H](CN(C)Cc1ccncc1)[C@@H](C)CN([C@H](C)CO)S2(=O)=O 7.2% [at 0.5 µM], O=C(C[C@@H]1CC[C@@H](NC(=O)CCN2CCCCC2)[C@@H](CO)O1)Nc1nccs1 -8.84% [at 1.95 µM], CCS(=O)(=O)Nc1ccc2c(c1)C(=O)N(C)C[C@H](OC)[C@@H](C)CN(C(C)=O)[C@H](C)CO2 8.06%, CO[C@@H]1CN(C)C(=O)c2cc(NC(=O)c3ccc(-c4ccccc4)cc3)ccc2OC[C@H](C)NC[C@H]1C 10.1% [at 1.95 µM], CCc1cnc(N2[C@H](CO)[C@@H](c3ccc(C4=CCCCC4)cc3)[C@@H]2C#N)s1 36.5% [at 0.5 µM], C[C@H]1CN([C@@H](C)CO)S(=O)(=O)c2ccc(/C=C/c3ccccc3)cc2O[C@H]1CN(C)C(=O)NC1CCCCC1 52.4%, COCC(=O)Nc1ccc2c(c1)OC[C@@H](C)N(Cc1ccccc1OC)C[C@@H](C)[C@H](OC)CN(C)C2=O -8.61% [at 7.5 µM], CC(C)COC(=O)N(C)C[C@@H]1OCc2ccccc2-c2c(n(C)c3ccccc23)C(=O)N([C@@H](C)CO)C[C@@H]1C -18.1% [at 8 µM], CCC(=O)Nc1ccc2c(c1)C(=O)N(C)C[C@@H](OC)[C@@H](C)CN(Cc1cncnc1)[C@@H](C)CO2 -7.99% [at 0.5 µM], C[C@@H]1CN([C@@H](C)CO)C(=O)Cc2cc(NS(C)(=O)=O)ccc2O[C@@H]1CN(C)Cc1ccc(Oc2ccccc2)cc1 36.1% [at 35 µM], C[C@H](CO)N1C[C@H](C)[C@@H](CN(C)Cc2ccncc2)Oc2cc(-c3ccccc3)ccc2S1(=O)=O 23.5%, C[C@@H]1CCCCO[C@H](CN(C)CC2CCCCC2)[C@H](C)CN([C@@H](C)CO)C(=O)c2cc(NC(=O)Nc3ccccc3)ccc2O1 9.95%, C[C@@H]1CCCCO[C@H](CN(C)CC2CCCCC2)[C@H](C)CN([C@@H](C)CO)C(=O)c2cc(NC(=O)Nc3ccc(F)cc3)ccc2O1 11.6%, CO[C@H]1O[C@H](CO)[C@@H](OC(=O)Nc2ccccc2)[C@H](OC(=O)Nc2ccc3c(c2)OCO3)[C@H]1OC(=O)Nc1ccc2c(c1)OCO2 -7.27% [at 1.95 µM], Cc1ccccc1S(=O)(=O)NCC[C@H]1CC[C@H](NC(=O)Nc2cccc(Cl)c2)[C@@H](CO)O1 13.2%, CO[C@@H]1CN(C)C(=O)c2cc(NC(C)=O)ccc2OC[C@H](C)N(Cc2nccs2)C[C@@H]1C 24.6%, CC(C)NC(=O)N1[C@H](C#N)[C@@H](c2ccc(-c3ccc(F)cc3)cc2)[C@@H]1CO 21.4% [at 8 µM], CC(C)C#Cc1ccc([C@@H]2[C@@H](CO)N(C(=O)c3cccc(F)c3)[C@H]2C#N)cc1 15.2%, N#C[C@@H]1[C@@H](c2ccc(C#Cc3ccc(F)cc3)cc2)[C@H](CO)N1C(=O)C1CCC1 35.7%, N#C[C@H]1[C@@H](c2ccc(-c3ccc(F)cc3)cc2)[C@H](CO)N1C(=O)Cc1ccccc1 29.3% [at 8 µM], CO[C@H]1O[C@H](CO)[C@@H](OC(=O)c2ccc(Br)cc2)[C@H](OC(=O)c2cc3ccccc3[nH]2)[C@H]1OC(=O)c1cc2ccccc2[nH]1 39.8%, CC(C)CC#Cc1ccc2c(c1)O[C@H](CN(C)Cc1ccncc1)[C@H](C)CN([C@@H](C)CO)S2(=O)=O 25.7%, C[C@@H]1CN([C@@H](C)CO)S(=O)(=O)c2ccc(C#CC3(O)CCCC3)cc2O[C@@H]1CN(C)C(=O)Nc1cccc(F)c1 40.2%, CO[C@H]1CN(C)C(=O)c2cc(NS(=O)(=O)c3cn(C)cn3)ccc2OC[C@H](C)N(C)C[C@@H]1C -7.09% [at 0.5 µM], COc1cccc(NC(=O)N[C@@H]2C=C[C@H](CC(=O)NCc3ccncn3)O[C@H]2CO)c1 11.5%, CC(C)NC(=O)N(C)C[C@H]1Oc2cc(C#Cc3cccc(F)c3)ccc2S(=O)(=O)N([C@H](C)CO)C[C@H]1C 32.6%
